In the library only some 2.1% were active in any assay of this set; here they are far more common.
Shn3 3UTR inh = reduction of Shn3 3'UTR firefly luciferase signal, primary screen, Schnurri-3 inhibitor project, cell-based, Clone20 osteoblasts, set 2. Clone20 osteoblast Shn3 3'UTR firefly luciferase, 24 h. inhibition, % at 12.5 µM. 0.52% of 360,000 active. AID 588674, 2011;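 active means mean inhibition of at least 75% with every replicate also reaching 75%; inconclusive means mean inhibition at least 75% but some replicate below; inactive means mean inhibition below 75%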;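 further: 0% = median of neutral control wells and 100% = pilot-screen positive control compound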
aSyn UTR inh = MLPCN primary screen, SNCA 5' untranslated region | alpha-synuclein 5'UTR reporter, inhibitor activity | inhibition, % (tested at 7.5 µM) | 0.82% of 300,000 active | AID 1813, 2009; in the data active means inhibition above about 60%; inconclusive means no clear call, values can overlap the other calls;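 further: H4 neuroglioblastoma cells stably carrying SNCA 5'UTR luciferase fusion; 0% = DMSO wells and 100% = positive control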
MITF TRPM1 inh = inhibitors of MITF-dependent TRPM1 promoter reporter, primary screen, cell-based, SK-MEL-5, single point, luciferase; 0.83% of 330,000 active; AID 488899, 2010; inhibition, % at 12.5 µM; SK-MEL-5 TRPM1 promoter luciferase, 24 h;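 active means mean inhibition across replicates of 60% or more, whatever share of single replicates reaches that level; inconclusive means some that reach 60%, reason not given; inactive means mean inhibition across replicates below 60%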
PAX8 inh HTS = inhibitors of PAX8-driven TPO luciferase reporter, primary screen, RMG-I cells, single concentration. SteadyGlo, 24 h. 1.2% of 360,000 active. inhibition, % at 12.6 µM;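 active means mean replicate inhibition at least 60% with every replicate also reaching 60%; inconclusive means only one of the two criteria is met; inactive means mean below 60% and not all replicates reaching 60%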;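 further: luciferase light reporting Pax8 driven TPO promoter activity; plate controls were median of neutral control wells for no effect and mitoxantrone controls for full effect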
EBV LMP1 NFkB = EBV LMP1-driven NF-kappaB luciferase reporter inhibitors, primary screen, cell-based, luminescence, single point; LMP1-induced NF-kappaB luciferase reporter cells; inhibition, % at 12.5 µM; 0.69% of 350,000 active; AID 504558, 2011; in the data active means inhibition above about 41%; inconclusive means no clear call, values can overlap the other calls;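 further: 0% = neutral control wells and 100% = reference inhibitor control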
* = called active by the depositor.

Screening C(=N\Nc1nncc2ccccc12)/c1ccccn1 returned Shn3 3UTR inh 68, aSyn UTR inh 98*, MITF TRPM1 inh 48, PAX8 inh HTS -62 and EBV LMP1 NFkB 30.
COCCNC(=O)/C(C#N)=C\c1ccc(CNC(=O)C(=O)Nc2ccc(C)c(C)c2)o1 was read as Shn3 3UTR inh 14, aSyn UTR inh 9, MITF TRPM1 inh 8, PAX8 inh HTS -2 and EBV LMP1 NFkB 9.
For CC(CNCCCn1ccc(NC(=O)OCc2ccccc2)nc1=O)c1ccccc1 (stereo not drawn) the results were Shn3 3UTR inh 1, MITF TRPM1 inh -10, PAX8 inh HTS 3 and EBV LMP1 NFkB 2.
Cc1cc(C)c(CN2CCN(C(=O)Cn3ccc(N)nc3=O)CC2)c(C)c1 was read as Shn3 3UTR inh -6, MITF TRPM1 inh -3, PAX8 inh HTS -23 and EBV LMP1 NFkB -4.
For CCSc1nnc(NC(=O)CCn2c(=O)oc3ccccc32)s1 the results were Shn3 3UTR inh 20, aSyn UTR inh 10, MITF TRPM1 inh 1, PAX8 inh HTS -17 and EBV LMP1 NFkB 79*.
For O=C(N/N=C\c1c(O)ccc2ccccc12)c1ccc(O)cc1 the results were Shn3 3UTR inh 91*, aSyn UTR inh 75*, MITF TRPM1 inh 36, PAX8 inh HTS inconclusive and EBV LMP1 NFkB 35.
Cc1noc(C)c1NC(=O)Nc1ccc2c(c1)CC(=O)N([C@H](C)CO)C[C@@H](C)[C@@H](CN(C)C(=O)Nc1c(C)noc1C)O2 was read as PAX8 inh HTS -28.
`O=C(NN1CCOCC1)c1c(-c2ccccc2)sc2ccccc12` gave Shn3 3UTR inh -10, MITF TRPM1 inh 10, PAX8 inh HTS 1 and EBV LMP1 NFkB 0.
Screening CC(C)NCC(O)Cn1c2c(c3ccccc31)CCc1c-2cnn1-c1ccccc1 (stereo not drawn) returned Shn3 3UTR inh 9, aSyn UTR inh 108*, MITF TRPM1 inh 85* and EBV LMP1 NFkB 18.
`COc1ccc(OCCC(=O)N2CCN(C)CC2)cc1` gave Shn3 3UTR inh -31, aSyn UTR inh -3, MITF TRPM1 inh -17, PAX8 inh HTS -2 and EBV LMP1 NFkB -4.
For COc1ccc(CCN2C(=O)CC(C(N)=O)SC2=Nc2ccc(F)cc2)cc1OC (stereo not drawn) the results were Shn3 3UTR inh 12, aSyn UTR inh 31, MITF TRPM1 inh 8, PAX8 inh HTS 22 and EBV LMP1 NFkB -1.
For CCc1ccc(/C=C2\SC(=S)N(CCCC(=O)Nc3ccc(C(=O)O)cc3)C2=O)cc1 the results were Shn3 3UTR inh 27, aSyn UTR inh 109*, MITF TRPM1 inh 3, PAX8 inh HTS 43 and EBV LMP1 NFkB 37.
For COCCCN=C1NN=C(c2cc(C)n(Cc3ccco3)c2C)CS1 the results were Shn3 3UTR inh -13, aSyn UTR inh 94*, MITF TRPM1 inh 38, PAX8 inh HTS -35 and EBV LMP1 NFkB 8.
For Cc1ccc(-c2nc3ncccc3o2)cc1NC(=O)c1sc2ccccc2c1Cl the results were Shn3 3UTR inh 85*, aSyn UTR inh 11, MITF TRPM1 inh 45 and EBV LMP1 NFkB 38.
For COc1cc2c(C(=O)N3CCN(C)CC3)c(C)n(-c3ccccc3)c2cc1Br the results were Shn3 3UTR inh 8, aSyn UTR inh 28, MITF TRPM1 inh -5, PAX8 inh HTS 4 and EBV LMP1 NFkB -10.
`CC(C)[C@H](NC(=O)[C@H](CC(=O)O)NC(=O)[C@H](CCCCN)NC(=O)[C@@H](N)CCCN=C(N)N)C(=O)N[C@@H](Cc1ccc(O)cc1)C(=O)O` gave aSyn UTR inh 13.
Screening Cc1ccc(NC(=O)Nc2ccc(C(=O)N3CCOCC3)cc2)cc1 returned Shn3 3UTR inh -13, aSyn UTR inh 2, MITF TRPM1 inh -7, PAX8 inh HTS -3 and EBV LMP1 NFkB 7.
For CNC[C@H]1OCCCC[C@@H](C)Oc2ccc(NC(=O)C3CCCCC3)cc2C(=O)N([C@H](C)CO)C[C@@H]1C the results were PAX8 inh HTS 0.
For Cc1cc(N/N=C/c2ccc(O)cc2O)nc(-n2nc(C)cc2C)n1 the results were Shn3 3UTR inh 84, aSyn UTR inh 72*, MITF TRPM1 inh 58, PAX8 inh HTS 25 and EBV LMP1 NFkB 10.
Cc1ccc(CSc2nc3ccncc3[nH]2)cc1 was read as Shn3 3UTR inh 20, aSyn UTR inh 73*, MITF TRPM1 inh 0, PAX8 inh HTS 13 and EBV LMP1 NFkB 47*.
For COc1ccccc1-c1nc(C(=O)NCC2CCCO2)cc2c1[nH]c1ccccc12 (stereo not drawn) the results were Shn3 3UTR inh -12, aSyn UTR inh 2 and EBV LMP1 NFkB -14.

Source: PubChem
